IL-1B inflam inh: inflammasome signaling inhibition, IL-1 beta readout; THP-1 LPS/ATP IL-1B secretion, AlphaLISA, 16 h; stronger effect = lower value; activity change, % at 57.5 µM; 360,000 tested, 4.7% active; AID 743279; in the data active = activity change below about -50%; inconclusive = mostly about -30% to -49%
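Secreted IL-1B measured by AlphaLISA bead assay after 16 h compound exposure of THP-1 cells; compounds (final up to 57.5 uM) added 1 h before LPS (250 ng/mL) and ATP (1.25 mM) stimulation; lower signal means less secretion.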
ALOX12 inh: blocks human arachidonate 12S-lipoxygenase | purified 12hLO, xylenol orange hydroperoxide absorbance | P18054 | AID 1671190 | 580,000 tested, 1.1% active | Potency, µM (doses to about 108 µM), inactives show top-dose activity change, negative = inhibition, hits mostly inhibitors; also: potency is read from the fitted curve at half-maximal effect
Target sequence (P18054 whole entry, looked up): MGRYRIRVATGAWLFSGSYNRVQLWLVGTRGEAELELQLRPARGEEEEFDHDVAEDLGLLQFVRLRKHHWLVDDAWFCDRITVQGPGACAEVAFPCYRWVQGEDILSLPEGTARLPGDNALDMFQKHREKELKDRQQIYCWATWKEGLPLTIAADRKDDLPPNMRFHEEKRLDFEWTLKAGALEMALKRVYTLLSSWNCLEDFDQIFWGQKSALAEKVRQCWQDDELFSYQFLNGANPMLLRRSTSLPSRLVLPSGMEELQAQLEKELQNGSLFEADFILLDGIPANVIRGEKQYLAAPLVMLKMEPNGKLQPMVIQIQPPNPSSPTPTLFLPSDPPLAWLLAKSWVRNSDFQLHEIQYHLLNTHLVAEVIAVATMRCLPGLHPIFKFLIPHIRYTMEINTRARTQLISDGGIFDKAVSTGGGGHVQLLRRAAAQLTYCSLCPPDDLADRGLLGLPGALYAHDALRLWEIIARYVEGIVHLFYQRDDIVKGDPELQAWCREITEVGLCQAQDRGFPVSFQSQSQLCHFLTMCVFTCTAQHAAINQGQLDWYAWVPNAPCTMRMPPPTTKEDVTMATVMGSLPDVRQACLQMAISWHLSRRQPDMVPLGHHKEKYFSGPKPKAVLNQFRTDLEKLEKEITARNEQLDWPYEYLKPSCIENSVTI
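Purified human 12hLO (150 nM final) in 25 mM Hepes, 0.01% Triton X-100, pH 7.0 was preincubated 15 min at room temperature with compound. Then 40 uM arachidonic acid was added, 30 min. Hydroperoxide was read by Fe-XO absorbance ratio 573/405 nm.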
TDP1 cell noCPT: qHTS for Inhibitors of human tyrosyl-DNA phosphodiesterase 1 (TDP1): qHTS in cells in absence of CPT | AID 686978, 2013 | DT40 Tdp1-/- hTDP1 cells, no CPT, ATP luminescence, 48 h | 420,000 tested, 15% active | Potency, µM (series often up to 46.2 µM), inactives show at the top dose activity change, negative = growth inhibition, actives largely listed as inhibitors; also: potency is read from the fitted curve at half-maximal effect; nearly all actives have a fitted effect of over 55% in size
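Chicken DT40 Tdp1-/- cells stably complemented with human TDP1 were seeded at 400 cells/well with DMSO in place of 20 nM camptothecin. After compound pinning, cells grew at least 48 hr at 37 °C; viability read by CellTiter-Glo luminescence.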
HT1080NT lethal: kills 2HG-producing HT-1080-NT fibrosarcoma cells; HT-1080-NT fibrosarcoma viability, CellTiter-Glo ATP luminescence, 48 h; Potency, µM (titrated, usually from 46.1 µM), for inactives: top-dose activity, negative = less viability, actives largely listed as cytotoxic; 360,000 tested, 1.6% active;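 also: NT is the 2HG producing partner of a matched IDH1 knockdown line; potency is read from the fitted curve at half-maximal effect; 0% = DMSO-treated cells and -100% = media-only wells without cells; nearly all actives have a fitted effect of over 55% in size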
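A 48-hour cytotoxicity screen used HT-1080-NT cells plated 2 hours before compound delivery. ATP-based CellTiter-Glo luminescence measured viability, normalized to DMSO and no-cell controls.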
HT1080 IDH1KD tx: toxicity to HT-1080 IDH1 knockdown cells (counter line) | AID 686971 | 360,000 tested, 2% active | Potency, µM (highest dose often 46.1 µM), without a hit: at the highest dose activity, negative = toxicity, usual class: cytotoxic | HT-1080 IDH1 knockdown viability, ATP luminescence, 48 h;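 also: potency is read from the fitted curve at half-maximal effect; 0% = DMSO wells and -100% = cell-free medium wells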
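Luminescent ATP read-out (CellTiter-Glo, 10 min at room temperature) after 48 h compound exposure at 37 °C gave viability of IDH1-knockdown HT-1080 cells. Activity was normalised to DMSO and cell-free wells, then fitted as concentration-response curves.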
DT40 TDP1 CPT: growth inhibition of DT40 Tdp1-/-;hTDP1 cells with camptothecin (screen for TDP1 inhibitors) | chicken DT40 Tdp1-/-;hTDP1 cells + 20 nM CPT, ATP luminescence, 48 h | Potency, µM (highest dose often 46.2 µM), for the others: at the highest dose activity change, negative = growth inhibition, usual class: inhibitors | 420,000 tested, 12% active; also: potency is read from the fitted curve at half-maximal effect; nearly all actives have a fitted effect of over 55% in size
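Chicken DT40 Tdp1-/- cells complemented with human TDP1, 400 cells/well, exposed to compounds plus 20 nM camptothecin for at least 48 h at 37 C; viability read as ATP content by CellTiter-Glo luminescence.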
Starred values were filed as active, the others as inactive; ! = not confirmed by another sample; [ ] = remark or other dose. This excerpt belongs to a sample that is enriched for hits. Unless noted, calls follow the shape of the dose curve; as a rule, active = well fitted curve in the direction sought with a large enough effect; inconclusive = small, poorly fitted or top-dose-only effect, or another doubt; inactive = no such curve, though single readings can be large; an effect the other way counts as inactive or inconclusive. Unless noted, % is scaled to controls: 0 for no effect and ±100 for the full control effect.

Results for COCCOC(=O)C(C#N)c1nc2ccccc2nc1N1CCCC1 (configuration not stated) ?
IL-1B inflam inh: -16; ALOX12 inh: 8%; TDP1 cell noCPT: -12%; HT1080NT lethal: 4%; HT1080 IDH1KD tx: 5%; DT40 TDP1 CPT: -3%

How did COc1ccc2c(c1)O[C@H](c1ccc3c(c1)OCO3)[C@@H](O)C2=O do in these assays?
IL-1B inflam inh: -6; TDP1 cell noCPT: inconclusive; HT1080NT lethal: 0%; HT1080 IDH1KD tx: -11%; DT40 TDP1 CPT: 21µM*

How did CC(C)Cn1c(SCC(=O)Nc2ccc(C(=O)O)cc2)nnc1-c1ccc(Cl)cc1 do in these assays?
ALOX12 inh: 10%

How did CC(C)C[C@H]1CNC(=S)N1CC1CCCN1C[C@H](CC(C)C)N1C[C@H](Cc2ccc(O)cc2)N(CC2CCCCC2)C1=S (some centres not stated) do in these assays?
IL-1B inflam inh: 0; ALOX12 inh: -87%; TDP1 cell noCPT: 18µM*; HT1080NT lethal: -23%; HT1080 IDH1KD tx: -24%; DT40 TDP1 CPT: inconclusive

What do the screens show for `CC1CN(Cc2coc(-c3cccc(F)c3)n2)CCO1` (configuration not stated)?
ALOX12 inh: -1%

How did C=CCN1C(=O)C(CC(=O)Nc2ccc(OC)cc2)SC1=Nc1ccc(S(N)(=O)=O)cc1 (configuration not stated) do in these assays?
IL-1B inflam inh: 6; ALOX12 inh: -7%; TDP1 cell noCPT: 3%; HT1080NT lethal: 12%; HT1080 IDH1KD tx: 14%; DT40 TDP1 CPT: 24%

How did Cc1cc(C)cc(-n2nnnc2SCC(=O)N(C)c2ccccc2C(=O)NCc2ccco2)c1 do in these assays?
ALOX12 inh: 10%

What do the screens show for `COc1cccc(Nc2nc(N)c([N+](=O)[O-])c(N3CCOCC3)n2)c1`?
IL-1B inflam inh: 16; ALOX12 inh: 0%; TDP1 cell noCPT: 23µM*; HT1080NT lethal: 10%; HT1080 IDH1KD tx: 5%; DT40 TDP1 CPT: inconclusive

What do the screens show for `O=C(c1ccccc1F)N1CCN(c2ccccc2)CC1`?
IL-1B inflam inh: -17; ALOX12 inh: -12%; TDP1 cell noCPT: -5%; HT1080NT lethal: 16%; HT1080 IDH1KD tx: -8%; DT40 TDP1 CPT: -2%

What do the screens show for `Cc1ccnc2ccccc12`?
TDP1 cell noCPT: -2%; DT40 TDP1 CPT: 2%

How did Cc1onc(-c2ccccc2Cl)c1C(=O)Nc1ccc(C(N)=O)cc1 do in these assays?
ALOX12 inh: 12%

Results for O=C(O)c1cc(=O)c2c3nc4ccccc4oc-3cc(=O)c2[nH]1 ?
TDP1 cell noCPT: 11µM*!; DT40 TDP1 CPT: 25µM*

How did CCC1CCCCN1S(=O)(=O)c1ccc(NC(=O)C2CCN(C(=O)c3ccco3)CC2)cc1 (configuration not stated) do in these assays?
IL-1B inflam inh: 28; ALOX12 inh: -6%; TDP1 cell noCPT: inconclusive; HT1080NT lethal: inconclusive; HT1080 IDH1KD tx: -18%; DT40 TDP1 CPT: -18%

What do the screens show for `S=C(NCCCc1ccccc1)Nc1ccc(Cl)cc1`?
IL-1B inflam inh: inconclusive; ALOX12 inh: 40µM*; TDP1 cell noCPT: inconclusive; HT1080NT lethal: inconclusive; HT1080 IDH1KD tx: inconclusive; DT40 TDP1 CPT: inconclusive

How did N#C/C(=C/c1cccc(O)c1)c1nc2ccccc2o1 do in these assays?
ALOX12 inh: -33%

Results for COc1cc2ccc(=O)oc2c(O[C@@H]2O[C@H](CO)[C@@H](O)[C@H](O)[C@H]2O)c1O ?
IL-1B inflam inh: 3; ALOX12 inh: 3%; TDP1 cell noCPT: 9%; HT1080NT lethal: 18%; HT1080 IDH1KD tx: 10%; DT40 TDP1 CPT: 10%

Results for COc1ccccc1NC(=O)c1cc(C)oc1C ?
IL-1B inflam inh: -13; ALOX12 inh: -2%; TDP1 cell noCPT: -12%; HT1080NT lethal: inconclusive; HT1080 IDH1KD tx: 4%; DT40 TDP1 CPT: 7%

What do the screens show for `COc1cccc(C2=NN(C(=O)c3ccco3)C(O)(C(F)(F)F)C2)c1` (configuration not stated)?
IL-1B inflam inh: 0; ALOX12 inh: 18%; TDP1 cell noCPT: inconclusive; HT1080NT lethal: 4%; HT1080 IDH1KD tx: inconclusive; DT40 TDP1 CPT: -3%

Results for COc1cc(C)c(NC(=O)c2cc(C3CC3)nc3c2cnn3C(C)C)cc1OC ?
IL-1B inflam inh: -13; ALOX12 inh: -24%; TDP1 cell noCPT: 16µM*; HT1080NT lethal: 0%; HT1080 IDH1KD tx: -17%; DT40 TDP1 CPT: inconclusive

Bioassay records deposited in PubChem BioAssay by National Center for Advancing Translational Sciences (NCATS).
